Experiment [1] can be described thus: Wnt pathway potentiators raising nuclear beta-catenin – imaging, WNT3A-conditioned medium, mouse C2C12, NPC library, primary screen (AID 1117326; in the data active = nuclear beta-catenin stimulation mostly above about 4.2%, no sharp cut-off; inactive = mostly below about 10%). To be noted: stronger effect = higher value.
Experiment [2] can be described thus: stimulators of insulin release from INS-1E, primary screen, cell-based, 5 mM glucose, NPC library (AID 1117329;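 active = compound raises insulin release from rat beta cells at 5 mM glucose, no numeric limit stated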). To be noted: rat INS-1E insulin secretion, at 10 µM, stronger effect = higher value.
Experiment [3] in a line: growth inhibition of GSK3B-pretreated HCT116 cells – cell-based, CellTiter-Glo, 0.2 to 20 µM (AID 1117336;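 active = compounds lowering colon cancer cell viability after pretreatment blocking the GSK3B kinase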). The following applies: HCT116 viability after GSK3B inhibitor, at 20 µM, stronger effect = higher value. In general terms: In ATP-based viability assays light output follows the ATP content of the culture.
Experiment [4] in a line: inhibition of endothelial tube formation, primary screen, imaging, VEGF stimulated, CD31 staining, tube area, NPC library (AID 1117340;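 active = compound that reduces growth-factor-driven endothelial tube area in a mixed cell culture, no cutoff stated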). To be noted: VEGF-stimulated ADSC/ECFC co-culture, at 10 µM, stronger effect = higher value.
Experiment [5] can be described thus: GLP1 release stimulators, primary, NCI-H716, NPC library (AID 1117341;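 active = compound raises GLP1 secretion from the human gut endocrine cells, with no numeric limit stated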). To be noted: NCI-H716 cells, at 10 µM, stronger effect = higher value.
Experiment [6] is described as follows: HCT116 colon cancer cell growth inhibition, primary screen, CellTiter-Glo luminescence, NPC library (AID 1117342;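 active = compounds that lower survival of HCT116 colon cancer cells in the luminescence readout, no numeric limit stated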). The following applies: at 20 µM (top of the series).
Experiment [7] can be described thus: reduced SW480 viability measured with CellTiter-Glo, NPC library, primary (AID 1117343;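 active = compounds that lower viability of the colon cancer cells in the luminescence readout, with no numeric limit stated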). The following applies: CellTiter-Glo luminescence; at 20 µM (top of the series).
Experiment [8] in a line: NPC library primary testing for decreased DLD-1 cell viability via CellTiter-Glo (AID 1117346;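 active = compounds that lower survival of DLD-1 colon cancer cells in the luminescence readout, no cutoff given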). The following applies: DLD-1 viability, CellTiter-Glo luminescence; at 20 µM (top of the series).
Experiment [9] addresses 6-phosphogluconate dehydrogenase, decarboxylating (Homo sapiens) (UniProt P52209). In words: inhibition of human phosphogluconate dehydrogenase – biochemical, recombinant enzyme, NADPH absorbance, primary screen (AID 1159550;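 active = at least 20% inhibition of 6-phosphogluconate dehydrogenase activity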). The following applies: recombinant 6PGD, NADPH absorbance 341 nm; at 10 µM; stronger effect = higher value.
Experiment [10] in a line: EMT-state selective cytotoxicity in co-culture – imaging, PC-3E GFP, TEM4-18 mCherry, primary screen (AID 1345086;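 active = compounds killing one labelled cell type while sparing the other, by normalised counts and ratio limits, not self-fluorescent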;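 for all read-outs here: cells exposed to compound for 72 h before imaging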;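 for red/green cell ratio (normalised): normalised mesenchymal count divided by normalised epithelial count so high means epithelial killing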). To be noted: PC-3E GFP / TEM4-18 mCherry co-culture, imaging cell counts, at 1 µM; for red/green cell ratio (normalised): actives lie on both sides.
For experiment [11], the system named is Aerobactin synthetase IucA (Klebsiella pneumoniae hvKP1). In words: IucA enzyme inhibition, primary screen, biochemical, Spectrum library (AID 1346200; call rule not given here;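 note: 100% = wells without compound and 0% = wells lacking enzyme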). To be noted: malachite green pyrophosphate, A620, at 8 µM, stronger effect = lower value.
Experiment [12] can be described thus: viability loss with induced miR-34 in A549 – imaging, A549 dox-inducible miR-34, nuclei and caspase counts, primary screen (AID 1347080;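 active = compounds whose cell count with miR-34 switched on is under 0.7 times the count with it off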). The following applies: A549 miR-34 inducible, Hoechst nuclei count, 48 h.
The nature of experiment [13]: MELAS cybrid and Rieske KO viability enhancers – cell-based, MELAS cybrids, Rieske KO mouse fibroblasts, CellTiter-Glo, primary screen (AID 1508586).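 Note: z relative to plate mean and SD of compound and empty wells.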 The following applies: low glucose.
Experiment [14] concerns the target NAD(+) hydrolase SARM1 (Homo sapiens) (UniProt Q6SZW1). In words: blocking NAD cleavage by SARM1 SAM-TIR – cell lysate, NAD-Glo luminescence (AID 1508614;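 active = compound whose remaining NAD level is above about 45 nM, limit read from the data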;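 note: higher remaining NAD means stronger inhibition of SARM1 NADase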). The following applies: SAM-TIR HEK293T lysate NADase, at 1 µM, stronger effect = higher value.
For experiment [15], the target named is Mitogen-activated protein kinase 7 (Homo sapiens) (UniProt Q13164). The experiment is described as follows: Gal4-ERK5 driven luciferase induction – cell-based, HTS, primary screen (AID 1508626;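 active = luciferase signal above three times the same-plate solvent-only control wells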;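 note: luciferase driven by Gal4-ERK5 fusion binding five Gal4 sites before minimal TATA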). To be noted: HeLa Gal4-ERK5 transactivation, 18 h, at 5 µM, stronger effect = higher value.
Chain of Mitogen-activated protein kinase 7 (Homo sapiens) (Q13164 whole entry, looked up, the tested form may be a part): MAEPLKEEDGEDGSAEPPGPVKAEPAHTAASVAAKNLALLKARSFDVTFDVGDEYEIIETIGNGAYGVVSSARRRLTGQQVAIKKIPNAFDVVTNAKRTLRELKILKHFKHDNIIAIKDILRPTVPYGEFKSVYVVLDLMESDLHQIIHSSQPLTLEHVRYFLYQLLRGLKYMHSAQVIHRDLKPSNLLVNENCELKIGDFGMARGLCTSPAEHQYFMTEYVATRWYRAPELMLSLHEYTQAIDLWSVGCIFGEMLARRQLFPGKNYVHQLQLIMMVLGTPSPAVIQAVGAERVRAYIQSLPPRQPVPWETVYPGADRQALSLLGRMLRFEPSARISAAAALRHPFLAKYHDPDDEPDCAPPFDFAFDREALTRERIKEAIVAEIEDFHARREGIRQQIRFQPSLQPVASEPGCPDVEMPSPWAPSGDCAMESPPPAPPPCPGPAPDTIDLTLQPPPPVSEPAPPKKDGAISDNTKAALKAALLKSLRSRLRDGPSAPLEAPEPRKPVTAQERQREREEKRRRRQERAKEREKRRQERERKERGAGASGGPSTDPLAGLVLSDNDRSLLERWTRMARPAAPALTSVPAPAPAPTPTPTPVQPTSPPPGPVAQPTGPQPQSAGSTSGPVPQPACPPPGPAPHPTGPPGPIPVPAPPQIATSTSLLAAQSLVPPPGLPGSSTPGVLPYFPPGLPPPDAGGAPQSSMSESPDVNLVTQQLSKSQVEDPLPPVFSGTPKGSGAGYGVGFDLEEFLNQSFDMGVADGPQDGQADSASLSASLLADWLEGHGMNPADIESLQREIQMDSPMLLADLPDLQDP
Experiment [16] can be described thus: galactose survival enhancers in mitochondrial complex I cybrids – cell-based, galactose medium, ATP luminescence, primary screen (AID 1645843;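 active = z-score of at least 1.8 in each of two replicates, scored against plate mean and spread of sample wells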;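 note: positive z means more ATP and so rescue of galactose-driven cybrid death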). To be noted: complex I mutant cybrid cells, 72 h, stronger effect = higher value.
A short description of experiment [17]: yeast 75Q aggregation reduction – 75Q-TubU reporter (AID 1593). The following applies: Yeast 75Q polyglutamine aggregation reporter.
Experiment [18] can be described thus: blockers of cytochrome c efflux from mitochondria – biochemical, purified mitochondria (AID 1603).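 Note: mouse liver mitochondria challenged with calcium chloride; signal normalized to the plate average as 100%.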 The following applies: stronger effect = lower value.
The nature of experiment [19]: polyglutamine aggregate formation blockers (AID 1604). The following applies: polyglutamine-induced protein aggregation inhibition assay; stronger effect = higher value; tested at 2.5 µM.
The nature of experiment [20]: P. berghei load reduction in hepatocytes – cell-based, HepG2, luciferase luminescence, HepG2 viability, primary screen (AID 624349; in the data active = parasite load remaining mostly below about 12%, no sharp cut-off; inactive = mostly above about 10%;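 note: 100% = mean of DMSO negative control wells on the same plate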). To be noted: P. berghei liver stage in HepG2, luciferase luminescence, concentration not given here; parasite load remaining: stronger effect = lower value; viability: measured here: HepG2 viability without parasites.
[21] abbreviates: measured here: epithelial PC-3E GFP cell survival.
Setting [22] is: measured here: mesenchymal TEM4-18 mCherry cell survival.
The mark [23] stands for this setting: measured here: relative caspase fold change +Dox/-Dox.
Setting [24] is: measured here: total cells with miR-34 induction, stronger effect = lower value.
Setting [25] is: measured here: total cells without miR-34 induction.
The mark [26] stands for this setting: MELAS cybrid survival, CellTiter-Glo 48 h, stronger effect = higher value.
Where [27] appears, read: Rieske KO mouse fibroblast survival, CellTiter-Glo 72 h.

Molecules are shown by their SMILES. Values joined by “and” are separate entries in the source; they are usually repeats but may differ in a detail not shown here. Identical values can stand only once. Active and inactive are the calls of the source.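 Rule for the calls, unless noted: active = mean z-score across replicates of 1.96 or higher in either the MELAS or the Rieske mutant cell line; inactive = the rest.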

Chain of 6-phosphogluconate dehydrogenase, decarboxylating (Homo sapiens) (P52209 whole entry, looked up): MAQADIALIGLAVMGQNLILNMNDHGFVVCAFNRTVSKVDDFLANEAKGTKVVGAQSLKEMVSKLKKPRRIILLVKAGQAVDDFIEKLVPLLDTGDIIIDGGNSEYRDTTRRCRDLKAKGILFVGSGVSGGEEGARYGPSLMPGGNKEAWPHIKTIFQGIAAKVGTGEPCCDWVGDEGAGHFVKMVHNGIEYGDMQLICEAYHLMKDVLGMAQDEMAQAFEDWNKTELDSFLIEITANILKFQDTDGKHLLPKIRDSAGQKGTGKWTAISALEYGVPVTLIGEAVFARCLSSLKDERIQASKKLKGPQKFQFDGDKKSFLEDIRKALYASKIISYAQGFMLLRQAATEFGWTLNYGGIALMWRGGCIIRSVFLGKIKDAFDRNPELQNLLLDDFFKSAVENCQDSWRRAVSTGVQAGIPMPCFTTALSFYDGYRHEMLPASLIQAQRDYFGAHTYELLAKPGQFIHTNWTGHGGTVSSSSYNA
Chain of NAD(+) hydrolase SARM1 (Homo sapiens) (Q6SZW1 whole entry, looked up, the tested form may be a part): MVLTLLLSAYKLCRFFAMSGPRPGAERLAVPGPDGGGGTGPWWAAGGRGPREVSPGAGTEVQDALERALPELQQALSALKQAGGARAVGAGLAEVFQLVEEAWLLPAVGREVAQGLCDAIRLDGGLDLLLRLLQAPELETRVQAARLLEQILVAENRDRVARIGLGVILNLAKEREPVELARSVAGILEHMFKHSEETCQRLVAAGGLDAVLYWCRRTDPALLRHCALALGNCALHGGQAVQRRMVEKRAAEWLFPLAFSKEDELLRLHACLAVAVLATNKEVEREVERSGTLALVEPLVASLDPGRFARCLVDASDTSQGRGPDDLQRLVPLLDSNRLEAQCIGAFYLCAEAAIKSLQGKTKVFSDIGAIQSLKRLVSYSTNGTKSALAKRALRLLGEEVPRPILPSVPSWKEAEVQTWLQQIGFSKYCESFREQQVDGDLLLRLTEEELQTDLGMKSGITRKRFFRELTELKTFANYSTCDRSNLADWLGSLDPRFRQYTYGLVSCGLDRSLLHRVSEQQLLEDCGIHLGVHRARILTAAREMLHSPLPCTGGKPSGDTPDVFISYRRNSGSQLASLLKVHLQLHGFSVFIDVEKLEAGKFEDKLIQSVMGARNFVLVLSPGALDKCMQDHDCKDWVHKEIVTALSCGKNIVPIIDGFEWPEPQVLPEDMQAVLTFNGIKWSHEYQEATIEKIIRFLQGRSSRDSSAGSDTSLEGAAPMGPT

As a reminder, the inhibition is the drop in the measured response relative to a control, in per cent. For `COc1ccc(OC)c(C(O)C(C)N)c1` (stereo not given), the nuclear beta-catenin stimulation was -1.8% (inactive) in [1] (at 10 µM) and -1.1% in experiment [1] (stimulation, at 2 µM). The insulin secretion stimulation in experiment [2] is -0.1% (inactive). In experiment [3], the viability decrease was 4% (inactive). In addition, the tube area decrease in experiment [4] is -6.6% (inactive). Also, in [5], the GLP1 secretion stimulation was -3.9% (inactive). Moreover, in [6], the inhibition of viability was -3% (inactive). The viability decrease (inhibition) in experiment [7] is -2.5% (inactive); in experiment [8] it was -4.2% (inactive). Further, the inhibition in [9] was 11.8% (inactive). Besides, the red/green cell ratio (normalised) in experiment [10] was 0.84 (inactive). Moreover, the normalised cell number in experiment [10] (setting [21]) turned out to be 1.33; in [10] (setting [22]) it was 1.11. For the same compound, the activity remaining in [11] was 103% (inactive). The fold change in experiment [12] (stronger effect = lower value) was 1.09 (inactive) and 0.79 (inactive) and 0.922 (inactive); in experiment [12] (setting [23]), 1.23 and 1.51 and 0.904. The cell count in experiment [12] (setting [24]) is 11000 and 8690 and 11600; in [12] (setting [25]), 10000 and 11000 and 12600. The z-score was 0.379 (inactive) in experiment [13] (setting [26]), 0.108 in experiment [13] (setting [27]) and 0.13 (inactive) in experiment [16]. The remaining NAD in experiment [14] was 10 nM (inactive). Also, the luciferase signal in [15] is 104 AU (inactive).
Regarding `CCC1(c2ccc(N)cc2)CCC(=O)NC1=O` (stereo not given), in experiment [17], the score was found to be 1.07. Further, in [18], the cytochrome c release ratio was 0.66. In addition, the inhibition of aggregation in experiment [19] was -9.29%. In addition, the nuclear beta-catenin stimulation in experiment [1] (at 10 µM) is -0.3% (inactive); in experiment [1] (stimulation, at 2 µM) it was -0.3%. The insulin secretion stimulation in experiment [2] is -2.7% (inactive). Besides, the viability decrease in experiment [3] is -4.4% (inactive). The tube area decrease in experiment [4] was 14.2% (inactive). Further, the GLP1 secretion stimulation in experiment [5] is 4.2% (inactive). In experiment [6], the inhibition of viability was -0.6% (inactive). The viability decrease (inhibition) in experiment [7] was 45.3% (inactive); in experiment [8] it was 10% (inactive). Also, in experiment [9], the inhibition is 13.3% (inactive). For the same compound, in [10], the red/green cell ratio (normalised) is 0.89 (inactive). Also, the normalised cell number in experiment [10] (setting [21]) worked out at 1.36; in experiment [10] (setting [22]), 1.2. The activity remaining in [11] is 112% (inactive). The z-score in experiment [13] (setting [26]) was -0.397 (inactive) and 0.19 (inactive) and 0.162 (inactive); in [13] (setting [27]), -0.0248 and -0.0255 and -0.773; in experiment [16], 0.24 (inactive) and 0.82 (inactive) and 0.775 (inactive). Besides, the remaining NAD in experiment [14] was 10 nM (inactive). For the same compound, the luciferase signal in experiment [15] is 56 AU (inactive).
Take `Nc1ccccc1`: the nuclear beta-catenin stimulation in experiment [1] (at 10 µM) is 0.6% (inactive); in experiment [1] (stimulation, at 2 µM), 2%. Also, the insulin secretion stimulation in experiment [2] was -2.4% (inactive). In addition, in [3], the viability decrease is 4.9% (inactive). Besides, in [4], the tube area decrease was -9.5% (inactive). Besides, the GLP1 secretion stimulation in experiment [5] was 1.1% (inactive). For the same compound, the inhibition of viability in experiment [6] is -9.9% (inactive). Also, the viability decrease (inhibition) in experiment [7] was 59.6% (active); in experiment [8], 26.8% (inactive).
In general, viability refers to the share of living cells, or the viability signal relative to a control. Take `Clc1ccc(CO/N=C(\Cn2ccnc2)c2ccc(Cl)cc2Cl)c(Cl)c1`: in experiment [20], the parasite load remaining was 88.3% (inactive) and 30.5% (inactive) and 1.97% (inactive). The viability in experiment [20] was 76.2% and 91.5% and 53%. The nuclear beta-catenin stimulation in [1] (at 10 µM) is 27.8% (inactive); in [1] (stimulation, at 2 µM), 3.3%. Further, the insulin secretion stimulation in experiment [2] was -0.7% (inactive). Also, the viability decrease in experiment [3] was 101% (active). In addition, the tube area decrease in experiment [4] was 109% (active). Moreover, the GLP1 secretion stimulation in [5] was 25.7% (active). Moreover, the inhibition of viability in experiment [6] is 101% (active). The viability decrease (inhibition) in [7] is 141% (active); in [8] it was 103% (active). Moreover, in experiment [9], the inhibition is -14.7% (inactive). The red/green cell ratio (normalised) in experiment [10] (counts scaled to control wells, 1 = unselective) is 1.02 (inactive). For the same compound, the normalised cell number in [10] (setting [21]) worked out at 1.03; in experiment [10] (setting [22]), 1.05. In experiment [11], the activity remaining is 128% (inactive). Further, the fold change in experiment [12] (stronger effect = lower value) is 0.851 (inactive); in experiment [12] (stronger effect = lower value, cell number ratio, induced over uninduced), 1.12 (inactive); in [12] (setting [23]), 1.03 and 1.16. In addition, the cell count in [12] (setting [24]) is 7740 and 6080; in experiment [12] (setting [25]) it was 6900 and 7140. For the same compound, the z-score was -0.195 (inactive) and 0.269 (inactive) in experiment [13] (setting [26]); 0.707 and 1.28 in experiment [13] (setting [27]); -2.53 (inactive) in experiment [16]. Also, the remaining NAD in [14] is 10 nM (inactive). The luciferase signal in [15] is 52 AU (inactive).

The values above are taken from PubChem BioAssay.
